Results filed as inconclusive are left out. Activity calls are given as the source filed them. The call rests on the fitted dose curve; in most records, active means well fitted curve in the direction sought with a large enough effect; inconclusive means small, poorly fitted or top-dose-only effect, or another doubt; inactive means no such curve, though single readings can be large; an effect the other way counts as inactive or inconclusive.
Columns and labels:
[1] = Quantitative High-Throughput drug screen in 47 multiple myeloma cell lines against the NCATS MIPE library collection: JIM3_ECACC cell viability assay (AID 1918963; further: nearly all actives have a fitted effect of over 35% in size; further: potency means the concentration at half of the fitted maximal effect)
Method in brief: (§1)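 Myeloma cells (500 per well) were exposed to MIPE 4.0 compounds by pin transfer and incubated 48 hours at 37C, 5% CO2. Viability was read as ATP by CellTiter-Glo luminescence, normalised to DMSO (100%) and media-only (0%) wells.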

[2] = Quantitative High-Throughput drug screen in 47 multiple myeloma cell lines against the NCATS MIPE library collection: INA6_PLB cell viability assay (AID 1918965; further: nearly all actives have a fitted effect of over 55% in size; further: potency means the concentration at half of the fitted maximal effect)
Method in brief: (§2)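 CellTiter-Glo ATP luminescence gave viability after 48 h compound treatment at 37C of 500 multiple myeloma cells per well. Normalisation used DMSO-only wells as 100% and media-only wells as 0% viability; primary qHTS of approved and investigational drugs.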

[3] = Quantitative High-Throughput drug screen in 47 multiple myeloma cell lines against the NCATS MIPE library collection: JJN3_DSMZ cell viability assay (AID 1918966; further: nearly all actives have a fitted effect of over 50% in size; further: potency means the concentration at half of the fitted maximal effect)
Method in brief: (§3)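 Inhibition of cell viability is measured here. Each line was plated at 500 cells per well, treated with MIPE 4.0 drugs, kept 48 hours at 37C, then assayed for ATP content by CellTiter-Glo luminescence.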

[4] = Quantitative High-Throughput drug screen in 47 multiple myeloma cell lines against the NCATS MIPE library collection: Karpas25_ECACC cell viability assay (AID 1918968; further: nearly all actives have a fitted effect of over 35% in size; further: potency means the concentration at half of the fitted maximal effect)
Method in brief: as §3

[5] = Quantitative High-Throughput drug screen in 47 multiple myeloma cell lines against the NCATS MIPE library collection: NCIH929_DSMZ cell viability assay (AID 1918978); further: nearly all actives have a fitted effect of over 35% in size; further: potency means the concentration at half of the fitted maximal effect
Method in brief: (§4)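 ATP-based CellTiter-Glo luminescence after 48 h drug exposure (37 °C, 5% CO2) of 500 myeloma cells per well. DMSO-only wells set 100% viability, media-only wells 0%; MIPE 4.0 library added by pin tool.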

[6] = Quantitative High-Throughput drug screen in 47 multiple myeloma cell lines against the NCATS MIPE library collection: LP1_DSMZ cell viability assay (AID 1918982); further: nearly all actives have a fitted effect of over 35% in size; further: potency means the concentration at half of the fitted maximal effect
Method in brief: as §4

[7] = Quantitative High-Throughput drug screen in 47 multiple myeloma cell lines against the NCATS MIPE library collection: KHM11_PLB cell viability assay (AID 1918962); further: nearly all actives have a fitted effect of over 35% in size
Method in brief: as §1

[8] = Quantitative High-Throughput drug screen in 47 multiple myeloma cell lines against the NCATS MIPE library collection: KMS27_JCRB cell viability assay (AID 1918970); further: nearly all actives have a fitted effect of over 30% in size; further: potency means the concentration at half of the fitted maximal effect
Method in brief: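 Each line is seeded at 500 cells per well and treated with library compounds for 48 hours under 37 °C, 5% CO2. CellTiter-Glo is then added for 5 min at room temperature before median relative luminescence is recorded.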

[9] = Quantitative High-Throughput drug screen in 47 multiple myeloma cell lines against the NCATS MIPE library collection: KMS12PE_JCRB cell viability assay (AID 1918972); further: nearly all actives have a fitted effect of over 30% in size; further: potency means the concentration at half of the fitted maximal effect
Method in brief: as §2

[10] = Quantitative High-Throughput drug screen in 47 multiple myeloma cell lines against the NCATS MIPE library collection: KMS20_JCRB cell viability assay (AID 1918973); further: nearly all actives have a fitted effect of over 45% in size; further: potency means the concentration at half of the fitted maximal effect
Method in brief: as §3

[11] = Quantitative High-Throughput drug screen in 47 multiple myeloma cell lines against the NCATS MIPE library collection: KMS26_JCRB cell viability assay (AID 1918975); further: nearly all actives have a fitted effect of over 45% in size; further: potency means the concentration at half of the fitted maximal effect
Method in brief: (§5)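 Viability readout: CellTiter-Glo luminescence following 5 min room-temperature incubation with reagent. Prior exposure: 48 h, 37C, humidified 5% CO2, 500 cells per well.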

[12] = Quantitative High-Throughput drug screen in 47 multiple myeloma cell lines against the NCATS MIPE library collection: MOLP8_DSMZ cell viability assay (AID 1918977); further: nearly all actives have a fitted effect of over 45% in size; further: potency means the concentration at half of the fitted maximal effect
Method in brief: as §4

[13] = Quantitative High-Throughput drug screen in 47 multiple myeloma cell lines against the NCATS MIPE library collection: OCIMY1_PLB cell viability assay (AID 1918979); further: nearly all actives have a fitted effect of over 35% in size; further: potency means the concentration at half of the fitted maximal effect
Method in brief: as §4

[14] = Quantitative High-Throughput drug screen in 47 multiple myeloma cell lines against the NCATS MIPE library collection: MM1R_ATCC cell viability assay (AID 1918981); further: nearly all actives have a fitted effect of over 35% in size; further: potency means the concentration at half of the fitted maximal effect
Method in brief: as §4

[15] = Quantitative High-Throughput drug screen in 47 multiple myeloma cell lines against the NCATS MIPE library collection: MM1S_ATCC cell viability assay (AID 1918980); further: potency means the concentration at half of the fitted maximal effect; nearly all actives have a fitted effect of over 45% in size
Method in brief: as §4

[16] = Quantitative High-Throughput drug screen in 47 multiple myeloma cell lines against the NCATS MIPE library collection: JIM1_ECACC cell viability assay (AID 1918964; further: potency means the concentration at half of the fitted maximal effect)
Method in brief: as §3

[17] = Quantitative High-Throughput drug screen in 47 multiple myeloma cell lines against the NCATS MIPE library collection: H1112_PLB cell viability assay (AID 1918967; further: nearly all actives have a fitted effect of over 30% in size; further: potency means the concentration at half of the fitted maximal effect)
Method in brief: as §3

[18] = Quantitative High-Throughput drug screen in 47 multiple myeloma cell lines against the NCATS MIPE library collection: KMS12BM_JCRB cell viability assay (AID 1918971); further: nearly all actives have a fitted effect of over 35% in size; further: potency means the concentration at half of the fitted maximal effect
Method in brief: as §5

[19] = Quantitative High-Throughput drug screen in 47 multiple myeloma cell lines against the NCATS MIPE library collection: KMS21BM_JCRB cell viability assay (AID 1918974); settings: ATP luminescence, 48 h; viability: at 45.8 µM (top of the series) unless noted; further: potency means the concentration at half of the fitted maximal effect
Method in brief: as §3

[20] = Quantitative High-Throughput drug screen in 47 multiple myeloma cell lines against the NCATS MIPE library collection: MMM1_PLB cell viability assay (AID 1918976)
Method in brief: as §4

Measured: Potency

CC(COc1ccccc1)N(CCCl)Cc1ccccc1 (configuration not stated)
inactive: [1] | [2] | [3] | [4] | [5] | [6]

O=C(C1CCCCC1)N1CC(=O)N2CCc3ccccc3C2C1 (configuration not stated)
inactive: [7] | [1] | [4] | [8] | [9] | [10] | [11] | [12] | [13] | [14] | [6]

Cc1ccc(-c2cc(C(F)(F)F)nn2-c2ccc(S(N)(=O)=O)cc2)cc1
active: [9] 4.18 µM | [15] 20.9 µM | [14] 8.33 µM
inactive: [7] | [13]

Cn1cnc2c1c(=O)[nH]c(=O)n2C
active: [1] 16.6 µM | [16] 4.69 µM | [2] 7.43 µM | [3] 16.6 µM | [17] 18.7 µM | [4] 9.35 µM | [8] 9.35 µM | [18] 18.7 µM | [9] 5.9 µM | [10] 5.9 µM | [19] 9.35 µM | [11] 20.9 µM | [20] 10.5 µM | [12] 16.6 µM | [5] 16.6 µM | [13] 23.5 µM | [15] 29.6 µM | [14] 18.7 µM | [6] 16.6 µM

Clc1ccc2c(c1)C(N1CCNCC1)=Nc1ccccc1O2
inactive: [16] | [9] | [12] | [13]
active: [1] 26.4 µM | [4] 14.8 µM | [10] 20.9 µM | [20] 16.6 µM | [5] 20.9 µM | [15] 7.43 µM

OCCN1CCN(CCCN2c3ccccc3Sc3ccc(C(F)(F)F)cc32)CC1
active: [1] 26.4 µM | [16] 16.6 µM | [2] 16.6 µM | [17] 23.5 µM | [4] 2.96 µM | [9] 9.35 µM | [10] 16.6 µM | [19] 14.8 µM | [11] 20.9 µM | [5] 20.9 µM | [15] 2.96 µM | [6] 18.7 µM

CCOC(=O)Nc1ccc(NCc2ccc(F)cc2)nc1N
active: [2] 14.8 µM | [8] 18.7 µM | [15] 23.5 µM
inactive: [1] | [4] | [18] | [12] | [13] | [6]

CN(C)CCOC(c1ccccc1)c1ccccc1
inactive: [8] | [18] | [11] | [14] | [6]
active: [1] 23.5 µM | [2] 10.5 µM | [4] 9.35 µM | [10] 18.7 µM | [15] 10.5 µM

COC(=O)Nc1nc2ccc(C(=O)c3cccs3)cc2[nH]1
active: [1] 0.001 µM | [16] 0.001 µM | [2] 0.001 µM | [17] 0.0132 µM | [18] 0.0026 µM | [11] 0.296 µM | [5] 0.296 µM | [15] 0.0743 µM | [14] 0.0418 µM | [6] 0.0105 µM

O=c1c(-c2ccc(O)cc2)coc2cc(O)cc(O)c12
active: [18] 5.26 µM | [9] 2.64 µM
inactive: [7] | [1] | [13]

O=c1[nH]cc(F)c(=O)[nH]1
inactive: [11]
active: [1] 20.9 µM | [2] 5.26 µM | [9] 4.69 µM | [20] 5.9 µM | [15] 14.8 µM | [14] 10.5 µM | [6] 14.8 µM

CN1CCN2c3ccccc3Cc3ccccc3C2C1 (configuration not stated)
active: [1] 20.9 µM | [17] 23.5 µM | [4] 23.5 µM | [18] 20.9 µM | [9] 18.7 µM | [11] 26.4 µM | [20] 20.9 µM | [13] 16.6 µM | [15] 13.2 µM

COc1ccccc1N1CCN(CC(O)COc2cccc3ccccc23)CC1 (configuration not stated)
inactive: [3] | [9] | [12] | [5] | [13] | [6]
active: [1] 5.26 µM | [17] 16.6 µM | [4] 11.8 µM | [20] 6.62 µM

CN(Cc1cnc2nc(N)nc(N)c2n1)c1ccc(C(=O)N[C@@H](CCC(=O)O)C(=O)O)cc1
active: [16] 0.0264 µM | [2] 0.0372 µM | [3] 0.0469 µM | [4] 1.18 µM | [8] 0.0296 µM | [18] 6.62 µM | [20] 18.7 µM | [12] 6.62 µM | [5] 2.35 µM | [13] 4.18 µM | [15] 0.0187 µM | [14] 0.935 µM

COc1ccc2c(c1)c(CC(=O)O)c(C)n2C(=O)c1ccc(Cl)cc1
inactive: [1] | [12] | [13] | [14] | [6]
active: [2] 16.6 µM | [4] 20.9 µM | [10] 9.35 µM | [5] 18.7 µM | [15] 18.7 µM

Cc1cnc(C(=O)NCCc2ccc(S(=O)(=O)NC(=O)NC3CCCCC3)cc2)cn1
inactive: [8] | [12] | [5] | [13]
active: [1] 18.7 µM | [18] 18.7 µM | [9] 14.8 µM | [6] 20.9 µM

Fc1ccc([C@@H]2CCNC[C@H]2COc2ccc3c(c2)OCO3)cc1
active: [17] 10.5 µM | [18] 14.8 µM | [20] 14.8 µM | [14] 18.7 µM
inactive: [1] | [4] | [9] | [11]

O=C(CCCN1CCC(O)(c2ccc(Cl)cc2)CC1)c1ccc(F)cc1
active: [2] 18.7 µM | [4] 2.96 µM | [10] 13.2 µM | [15] 9.35 µM
inactive: [18] | [12] | [13] | [14]

Clc1ccc(C(c2ccccc2Cl)C(Cl)Cl)cc1 (configuration not stated)
active: [1] 20.9 µM | [18] 18.7 µM | [11] 18.7 µM | [20] 20.9 µM | [12] 26.4 µM | [13] 26.4 µM | [14] 14.8 µM
inactive: [17]

CCCCc1oc2ccccc2c1C(=O)c1cc(I)c(OCCN(CC)CC)c(I)c1
active: [16] 18.7 µM | [2] 16.6 µM | [3] 18.7 µM | [4] 5.9 µM | [8] 6.62 µM | [18] 18.7 µM | [9] 26.4 µM | [11] 20.9 µM | [20] 18.7 µM | [12] 23.5 µM | [5] 23.5 µM | [13] 26.4 µM | [15] 2.35 µM | [14] 18.7 µM

COc1cc2nc(N3CCN(C(=O)C4COc5ccccc5O4)CC3)nc(N)c2cc1OC (configuration not stated)
active: [2] 20.9 µM | [17] 18.7 µM | [4] 20.9 µM | [18] 6.62 µM | [9] 5.9 µM | [20] 20.9 µM | [5] 23.5 µM | [14] 20.9 µM | [6] 11.8 µM
inactive: [12]
